Only some compounds are listed: those with a hit (about 19% of all), similar ones and a draw of the others.
HT1080 IDH1KD tx: qHTS for induction of synthetic lethality in tumor cells producing 2HG: qHTS for the HT-1080-IDH1KD cell line; 360,000 compounds, 2% hits; AID 686971, 2013; Potency, µM (series often up to 46.1 µM), without a hit: top-dose activity, negative = toxicity, most hits filed as cytotoxic; HT-1080 IDH1 knockdown viability, ATP luminescence, 48 h;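 further: potency means the concentration at half of the fitted maximal effect; 0% = DMSO wells and -100% = cell-free medium wells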
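Assay cells: HT-1080 with IDH1 knockdown, 750 per well, RPMI/5% FBS. Exposure: 48 h at 37 °C following 2 h pre-incubation. Read: CellTiter-Glo luminescence; fitted concentration-response, curve class assigned.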
HT1080-NT tox: qHTS for induction of synthetic lethality in tumor cells producing 2HG: qHTS for the HT-1080-NT fibrosarcoma cell line; Potency, µM (series often up to 46.1 µM), for the others: top-dose activity, negative = less viability, hits mostly cytotoxic; HT-1080-NT fibrosarcoma viability, CellTiter-Glo ATP luminescence, 48 h; 360,000 compounds, 1.6% hits;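 further: NT is the 2HG producing partner of a matched IDH1 knockdown line; potency means the concentration at half of the fitted maximal effect; 0% = DMSO-treated cells and -100% = media-only wells without cells; nearly all actives have a fitted effect of over 55% in size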
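Viability of the 2HG-overproducing fibrosarcoma line after 48 hours of compound exposure at 37 degrees C was determined by luminescence with CellTiter-Glo, and concentration-effect curves were then fitted and categorized.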
DT40 TDP1 CPT: qHTS for Inhibitors of human tyrosyl-DNA phosphodiesterase 1 (TDP1): qHTS in cells in presence of CPT; chicken DT40 Tdp1-/-;hTDP1 cells + 20 nM CPT, ATP luminescence, 48 h; Potency, µM (titrated, usually from 46.2 µM), for the others: at the top dose activity change, negative = growth inhibition, most hits filed as inhibitors; 420,000 compounds, 12% hits; AID 686979, 2013; further: potency means the concentration at half of the fitted maximal effect; nearly all actives have a fitted effect of over 55% in size
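Cell growth measured by CellTiter-Glo luminescence after a minimum 48 h, 37 C compound exposure with 20 nM CPT in Tdp1-knockout DT40 cells stably expressing hTDP1, seeded 400/well; qHTS titration format.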
IL-1B inflam inh: qHTS for Inhibitors of Inflammasome Signaling: IL-1-beta AlphaLISA Primary Screen | THP-1 LPS/ATP IL-1B secretion, AlphaLISA, 16 h; active compounds read low | activity change, % at 57.5 µM | 360,000 compounds, 4.7% hits | AID 743279, 2014; in the data active means activity change below about -50%; inconclusive means mostly about -30% to -49%
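Secreted IL-1B measured by AlphaLISA bead assay after 16 h compound exposure of THP-1 cells; compounds (final up to 57.5 uM) added 1 h before LPS (250 ng/mL) and ATP (1.25 mM) stimulation; lower signal means less secretion.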
DT40 TDP1 no CPT: qHTS for Inhibitors of human tyrosyl-DNA phosphodiesterase 1 (TDP1): qHTS in cells in absence of CPT; DT40 Tdp1-/- hTDP1 cells, no CPT, ATP luminescence, 48 h; Potency, µM (titrated, usually from 46.2 µM), for inactives: top-dose activity change, negative = growth inhibition, actives largely listed as inhibitors; 420,000 compounds, 15% hits; further: potency means the concentration at half of the fitted maximal effect; nearly all actives have a fitted effect of over 55% in size
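Growth of hTDP1-complemented DT40 Tdp1-knockout cells is measured by ATP luminescence after at least 48 hr compound exposure at 37 °C, with DMSO substituting for the 20 nM CPT used in the parallel screen.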
An asterisk follows results filed as active; i = inactive; ? = inconclusive; / = no result given; [ ] = another dose, or the depositor's remark. Unless noted, the call rests on the fitted dose curve; in most records, active means well fitted curve in the direction sought with a large enough effect; inconclusive means small, poorly fitted or top-dose-only effect, or another doubt; inactive means no such curve, though single readings can be large; an effect the other way counts as inactive or inconclusive. Unless noted, on the % scale 0 is the no-effect control and ±100 the full control effect.

SMILES | HT1080 IDH1KD tx | HT1080-NT tox | DT40 TDP1 CPT | IL-1B inflam inh | DT40 TDP1 no CPT
O=C1NC[C@H](Cc2ccccc2)N(CCc2cccc(F)c2)C1=O | 9% | 2% | -14% | 5 | -4%
CC1=C(C(=O)Nc2cccnc2)C(c2ccc(Cl)cc2)n2nc(SCc3ccccc3)nc2N1 (configuration not stated) | / | / | -16% | / | -8%
COc1ccc(NC(=O)CSc2ccc(-c3ccco3)nn2)cc1OC | 0% | -10% | 16µM* | i | 10µM*
CCOC(=O)c1cnc2ccc(C(=O)OC)cc2c1NCCc1ccc(OC)c(OC)c1 | -20% | -16% | ? | 35 | 18µM*
O=C(N/N=C/c1cccc(NC(=O)c2ccc(Cl)cc2)c1)c1cccc(O)c1 | ? | ? | ? | 12 | 13µM*
O=C(Nc1cccc(F)c1)NC1CC2CCCC(C1)N2C1CC1 (configuration not stated) | 4% | 1% | ? | -14 | ?
CCCN(C(=O)CCc1nc(-c2ccc(OC)cc2)no1)c1ccccc1F | / | / | ? | / | 16µM*
COc1cccc(SCc2noc(C(=O)NCC3CCCO3)c2C(=O)O)c1 (configuration not stated) | -5% | 2% | 0% | 8 | -29%
Cc1cccc(CNc2ncnc3ccc(-c4cccnc4)cc23)c1 | / | / | 12µM* | / | 18µM*
O=C(CCC(=O)N1CCCCCC1)Nc1ccc([N+](=O)[O-])cc1 | ? | 6.5µM* | -1% | 33 | 22%
CCC(C)Cn1cnc2c(Sc3c([N+](=O)[O-])ncn3C)nc(N)nc21 (configuration not stated) | ? | ? | 16µM* | -56* | 23µM*
COCC(C)n1c(SCc2cc(C(=O)OC)c(C)o2)nc2ccccc2c1=O (configuration not stated) | -13% | -19% | 4.1µM* | -13 | 5.8µM*
C=CCn1c(C)cc(C(=O)CN2C(=O)c3ccccc3S2(=O)=O)c1C | -2% | -5% | -31% | -3 | -21%
Cc1cc(/C=C2\Sc3ccccc3N2C)cc(C)[n+]1CC1CCCO1 (configuration not stated) | ? | 9.2µM* | 0.0082µM* | -101* | 0.026µM*
COc1ccc(C(C#N)=Cc2ccccc2OC)cc1 | ? | ? | 6.5µM* | 26 | 5.2µM*
Cc1snc(SCC(=O)N/N=C(\N)COc2cccc(C(F)(F)F)c2)c1C#N | -21% | -6% | -20% | 22 | -6%
CC(=O)Nc1sc2c(c1C(N)=O)CCN(Cc1ccccc1)C2 | -10% | -2% | 7% | 6 | -21%
CN(C)CCNC(=O)C(=O)Nc1ccc2c(c1)N(S(=O)(=O)c1cccs1)CCC2 | ? | -24% | 16µM* | -29 | 7.3µM*
COc1ccc(CNC(=O)OCCN2CCN(Cc3ccccc3)CCC2=O)cc1 | 4% | 0% | -13% | -1 | -15%
COc1cc(OC)cc(C2=Cc3ccc(OC)cc3C(CC(C)=O)N2c2ccc(C#CC3(N)CCCCC3)cc2)c1 (configuration not stated) | 26µM* | 16µM* | 5.2µM* | -22 | 26µM*
COC(=O)C(c1ccccc1)N(Cc1cccc(CN(C(C(=O)OC)c2ccccc2)S(C)(=O)=O)c1)S(C)(=O)=O (configuration not stated) | 5% | 9% | ? | 12 | 16µM*
Fc1cc(F)cc(-c2oncc2-c2nnnn2-c2ccccc2)c1 | 1% | -7% | -13% | 18 | 6%
CC1CN(S(=O)(=O)c2cccc(C(=O)Nc3ccccc3N3CCCC3)c2)CC(C)O1 (configuration not stated) | -10% | -12% | ? | -2 | 12µM*
O=c1c2c3c(sc2n(Cc2ccccc2F)c(=O)n1-c1ccc(Cl)cc1)CCCC3 | / | / | -8% | / | 4%
COc1nc(Nc2cccc(C)c2)nc(N2CCCCC2)n1 | 18% | 3% | 18µM* | 12 | 16µM*
SMILES | HT1080 IDH1KD tx | HT1080-NT tox | DT40 TDP1 CPT | IL-1B inflam inh | DT40 TDP1 no CPT
O=C(CSc1nc(-c2ccccc2)nc2c1Cc1ccccc1O2)N1CCCCC1 | / | / | 10µM* | / | 12µM*
Cc1c(Cc2ccc3c(c2)OCO3)sc(NC(=O)C(C)(C)C)c1C#N | -23% | -7% | 18µM* | 14 | 8.2µM*
OCCNc1nc2ccc(Cl)cc2[nH]1 | 1% | 5% | 2% | 0 | -23%
CC(=O)NC(C)(c1ccccc1)c1nc(-c2ccc(N(C)C)cc2)cs1 (configuration not stated) | ? | 5% | 16µM* | -3 | 23µM*
FC(F)(F)c1ccc(N2CCN(c3ncnc4c3nnn4Cc3ccccc3Cl)CC2)cc1 | 8% | 20% | ? | 29 | ?
COc1cccc(CNC(=O)c2c(OC)cc(=O)n3c2CCN(C(=O)c2ccccc2Cl)CC3)c1 | / | / | 1% | / | -8%
Cc1ccccc1NC(=O)COc1ccc(Br)cc1CNCCCO | 0% | 0% | -2% | -13 | -10%
Cc1ccc(NC(=O)c2ncn(CC(=O)N3CCN(c4ccccn4)CC3)n2)cc1C | 4% | 4% | ? | -1 | ?
COc1cc2ccccc2cc1C(=O)N1CCN(c2nc3c(F)cc(F)cc3s2)CC1 | / | / | 21µM* | / | 8.2µM*
COC(=O)c1cc(Nc2cc(C)c3c(O)cccc3n2)cc(C(=O)OC)c1 | -13% | -26% | 21µM* | -21 | 13µM*
CN(Cc1ccccc1)C(=O)c1[nH]cnc1C(=O)NCc1ccc(CNC(=O)OC(C)(C)C)cc1 | 3% | -20% | ? | 9 | 13µM*
Cc1nc(NCc2c(C)nn(C)c2Cl)sc1-c1ccn(CC2COc3ccccc3O2)n1 (configuration not stated) | / | / | 16µM* | / | 21µM*
O=C(NCCN1CCOCC1)c1ccc2c(c1)N(Cc1ccccc1)CCS2 | -2% | -2% | ? | -2 | ?
CCCNC(=O)c1cc(C2CCCCN2C(=O)c2ccccc2)on1 (configuration not stated) | 12% | ? | -24% | 36 | -24%
COc1ccc(C(N)=O)c(OCC(=O)Nc2cc(C)on2)c1 | 0% | 8% | 15% | 12 | -14%
O=C(Cn1c(=O)oc2cc(S(=O)(=O)NCc3ccccc3)ccc21)NCc1ccc(Cl)cc1 | / | / | 13µM* | / | ?
CN(C)c1ccc(C(=O)OCC(=O)Nc2ccc(N3CCOCC3)cc2)cc1 | -6% | -4% | -2% | -6 | -24%
CCOC(=O)C1CCCN(c2nc(C)nc3c2oc2ccccc23)C1 (configuration not stated) | ? | ? | 15µM* | 9 | 21µM*
CCO[C@@H]1OC(C(=O)NCc2ccccc2)=C[C@H](c2cn(C(C)=O)c3ccccc23)[C@H]1CCCO | -6% | -2% | ? | -54* | 18µM*
O=C(NCC(c1cccs1)N1CCOCC1)c1ccc(Cl)c(S(=O)(=O)N2CCOCC2)c1 (configuration not stated) | 15% | 17% | -9% | 52 | -25%
CC(=O)N1CCN(C(=O)CCC(=O)O)CC1 | -3% | 1% | 5% | -13 | -5%
COc1cc(C)c(CN2C[C@H](Sc3nc4ccccc4[nH]3)C[C@H]2C(=O)N(C)C)cc1C | / | / | -12% | / | -30%
Cc1cc(C)c2ccc(NN)nc2c1O | ? | -23% | ? | 61 | 18µM*
